# The full data set covers some 7,900 targets. This sample favours those with a hit. About 0.6% of all pairs of compound and target were hits. Unmarked numbers belong to inactive results.
# Tests used:
# Assay in all cases: log2 fold change, soluble protein after heating vs DMSO (PISA); higher = thermal stabilisation; K562 cells, 10 uM, 30 min; active = over 0.2 and 3.5 SD of the protein, either way, in both replicates (recomputed)
# [1] = compound: COC1=CC=C(C=C1)CN2C=CC3=C2C=C(C=C3)C(=O)NO
# Procedure, shortened: (§1)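 K562 cells at 2×10^6 cells/mL were treated for 30 min with 10 μM compound, and aliquots were heated for 3 min over 48°C-58°C before pooling. Extraction used PBS with 0.5% NP-40 at 4°C, and soluble protein was the supernatant after 21,000xg for 90 min, measured by TMTpro 16plex LC-MS/MS with channel sums equalised. Thermal stability values, relative to control samples and from duplicates, are log2 fold changes.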
# [2] = compound: CON(C)C(=O)N1N=C(c2cc(F)ccc2F)S[C@@]1(CCCN)c1ccccc1 [filanesib]
# Procedure, shortened: as §1
# [3] = compound: CO[C@H]1C[C@@H]2CC[C@@H](C)[C@@](O)(O2)C(=O)C(=O)N2CCCC[C@H]2C(=O)O[C@H]([C@H](C)C[C@@H]2CC[C@H](n3cnnn3)[C@H](OC)C2)CC(=O)[C@H](C)/C=C(\C)[C@@H](O)[C@@H](OC)C(=O)[C@H](C)C[C@H](C)/C=C/C=C/C=C/1C [zotarolimus]
# Procedure, shortened: as §1
# [4] = compound: COc1cc(C(=O)O)ccc1NC(=O)[C@@H]1N[C@@H](CC(C)(C)C)[C@](C#N)(c2ccc(Cl)cc2F)[C@H]1c1cccc(Cl)c1F [idasanutlin]
# Procedure, shortened: as §1
# [5] = compound: COc1cc(Nc2ncc3c(n2)-c2ccc(Cl)cc2C(c2c(F)cccc2OC)=NC3)ccc1C(=O)O [alisertib]
# Procedure, shortened: as §1
# [6] = compound: COc1cc2nc(-c3cc(F)ccc3O)nc(N[C@@H]3CNC[C@H]3C(C)(C)O)c2cc1OC
# Procedure, shortened: as §1
# [7] = compound: COc1cc2ncnc(Nc3ccc(F)c(Cl)c3)c2cc1OCCCN1CCOCC1 [gefitinib]
# Procedure, shortened: as §1
# [8] = compound: COc1cccc2cc(-c3nc([C@H]4CC[C@H](C(=O)O)CC4)n4ncnc(N)c34)[nH]c12
# Procedure, shortened: as §1
# [9] = compound: CS(=O)(=O)CCNCc1ccc(-c2ccc3ncnc(Nc4ccc(OCc5cccc(F)c5)c(Cl)c4)c3c2)o1 [lapatinib]
# Procedure, shortened: as §1
# [10] = compound: CS(=O)(=O)N1CCN(Cc2cc3nc(-c4cccc5[nH]ncc45)nc(N4CCOCC4)c3s2)CC1 [pictilisib]
# Procedure, shortened: as §1
# UniProt P69905, sequence (P69905 whole entry, looked up): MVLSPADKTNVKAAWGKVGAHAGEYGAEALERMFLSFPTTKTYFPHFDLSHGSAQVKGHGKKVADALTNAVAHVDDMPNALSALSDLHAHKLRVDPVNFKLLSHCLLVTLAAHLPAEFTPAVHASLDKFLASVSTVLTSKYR
# UniProt P55795, sequence (P55795 whole entry, looked up): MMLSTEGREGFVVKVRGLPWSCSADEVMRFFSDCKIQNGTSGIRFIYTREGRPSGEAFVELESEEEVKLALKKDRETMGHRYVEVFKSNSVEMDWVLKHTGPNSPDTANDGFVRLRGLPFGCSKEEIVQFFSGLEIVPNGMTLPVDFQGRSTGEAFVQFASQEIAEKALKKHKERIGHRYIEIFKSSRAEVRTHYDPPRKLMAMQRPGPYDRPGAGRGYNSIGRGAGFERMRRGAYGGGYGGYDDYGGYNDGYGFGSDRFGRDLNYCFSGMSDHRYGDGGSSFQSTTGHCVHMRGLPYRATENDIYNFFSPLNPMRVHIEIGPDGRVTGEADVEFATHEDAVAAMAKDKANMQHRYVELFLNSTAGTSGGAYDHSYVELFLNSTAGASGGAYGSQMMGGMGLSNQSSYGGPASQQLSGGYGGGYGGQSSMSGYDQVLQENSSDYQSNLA
# UniProt Q9UBN7, sequence (Q9UBN7 whole entry, looked up): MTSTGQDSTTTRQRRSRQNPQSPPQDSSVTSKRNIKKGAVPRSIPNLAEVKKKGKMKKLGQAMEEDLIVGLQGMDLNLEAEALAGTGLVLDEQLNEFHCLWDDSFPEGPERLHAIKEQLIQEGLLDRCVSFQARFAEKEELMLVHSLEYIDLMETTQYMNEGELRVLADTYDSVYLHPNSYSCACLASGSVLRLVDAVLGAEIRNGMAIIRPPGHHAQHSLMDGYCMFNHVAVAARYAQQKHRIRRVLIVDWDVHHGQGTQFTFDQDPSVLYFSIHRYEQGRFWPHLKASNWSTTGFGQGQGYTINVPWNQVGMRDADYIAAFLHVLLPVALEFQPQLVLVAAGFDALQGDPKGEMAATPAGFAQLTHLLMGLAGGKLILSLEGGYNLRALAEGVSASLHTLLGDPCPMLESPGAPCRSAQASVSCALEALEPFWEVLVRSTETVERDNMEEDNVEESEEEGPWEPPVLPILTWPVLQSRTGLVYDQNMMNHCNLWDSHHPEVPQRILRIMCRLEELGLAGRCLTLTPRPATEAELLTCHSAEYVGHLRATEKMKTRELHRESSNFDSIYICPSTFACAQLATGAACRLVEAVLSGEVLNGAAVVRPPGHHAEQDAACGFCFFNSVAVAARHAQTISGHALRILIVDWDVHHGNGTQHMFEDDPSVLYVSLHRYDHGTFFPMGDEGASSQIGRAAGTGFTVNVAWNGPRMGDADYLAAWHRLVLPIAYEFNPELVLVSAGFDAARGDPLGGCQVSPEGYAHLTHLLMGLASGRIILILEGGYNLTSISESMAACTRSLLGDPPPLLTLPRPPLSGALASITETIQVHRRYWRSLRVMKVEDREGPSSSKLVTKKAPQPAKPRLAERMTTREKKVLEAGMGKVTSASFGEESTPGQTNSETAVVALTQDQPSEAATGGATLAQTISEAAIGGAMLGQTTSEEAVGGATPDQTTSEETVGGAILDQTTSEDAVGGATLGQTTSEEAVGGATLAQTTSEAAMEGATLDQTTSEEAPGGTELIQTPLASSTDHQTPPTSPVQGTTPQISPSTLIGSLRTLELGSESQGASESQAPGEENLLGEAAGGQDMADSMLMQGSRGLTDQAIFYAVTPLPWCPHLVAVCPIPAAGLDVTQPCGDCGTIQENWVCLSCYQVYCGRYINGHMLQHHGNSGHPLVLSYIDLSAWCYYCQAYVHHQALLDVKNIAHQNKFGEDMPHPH
# UniProt P02008, sequence (P02008 whole entry, looked up): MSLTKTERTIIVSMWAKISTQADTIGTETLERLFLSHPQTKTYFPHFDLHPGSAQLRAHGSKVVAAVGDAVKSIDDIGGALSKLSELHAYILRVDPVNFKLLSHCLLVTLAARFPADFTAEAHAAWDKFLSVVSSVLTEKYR
# UniProt Q86VQ1, sequence (Q86VQ1 whole entry, looked up): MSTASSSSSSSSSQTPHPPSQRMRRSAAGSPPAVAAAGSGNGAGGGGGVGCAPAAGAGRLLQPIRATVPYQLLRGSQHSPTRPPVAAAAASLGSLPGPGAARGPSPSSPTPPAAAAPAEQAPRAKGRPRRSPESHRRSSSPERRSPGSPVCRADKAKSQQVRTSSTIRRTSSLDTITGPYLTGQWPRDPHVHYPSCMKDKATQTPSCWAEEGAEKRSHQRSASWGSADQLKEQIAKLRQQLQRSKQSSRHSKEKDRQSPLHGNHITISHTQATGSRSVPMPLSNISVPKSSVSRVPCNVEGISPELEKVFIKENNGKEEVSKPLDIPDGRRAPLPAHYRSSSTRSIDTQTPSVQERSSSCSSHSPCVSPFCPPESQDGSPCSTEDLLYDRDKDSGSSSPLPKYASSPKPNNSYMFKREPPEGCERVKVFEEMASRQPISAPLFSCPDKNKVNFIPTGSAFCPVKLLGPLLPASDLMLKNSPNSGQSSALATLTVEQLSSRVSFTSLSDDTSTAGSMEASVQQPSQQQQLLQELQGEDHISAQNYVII
# UniProt P50213, sequence (P50213 whole entry, looked up): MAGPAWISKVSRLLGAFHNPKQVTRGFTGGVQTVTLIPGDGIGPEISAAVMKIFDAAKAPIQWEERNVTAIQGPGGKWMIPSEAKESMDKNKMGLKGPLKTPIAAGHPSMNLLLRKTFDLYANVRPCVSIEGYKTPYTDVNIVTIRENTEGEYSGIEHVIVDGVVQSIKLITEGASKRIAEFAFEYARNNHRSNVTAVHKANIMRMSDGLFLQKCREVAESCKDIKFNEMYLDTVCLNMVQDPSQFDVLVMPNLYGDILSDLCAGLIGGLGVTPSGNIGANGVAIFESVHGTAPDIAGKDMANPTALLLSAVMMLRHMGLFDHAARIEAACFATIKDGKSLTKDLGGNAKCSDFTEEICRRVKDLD
# UniProt P06865, sequence (P06865 whole entry, looked up): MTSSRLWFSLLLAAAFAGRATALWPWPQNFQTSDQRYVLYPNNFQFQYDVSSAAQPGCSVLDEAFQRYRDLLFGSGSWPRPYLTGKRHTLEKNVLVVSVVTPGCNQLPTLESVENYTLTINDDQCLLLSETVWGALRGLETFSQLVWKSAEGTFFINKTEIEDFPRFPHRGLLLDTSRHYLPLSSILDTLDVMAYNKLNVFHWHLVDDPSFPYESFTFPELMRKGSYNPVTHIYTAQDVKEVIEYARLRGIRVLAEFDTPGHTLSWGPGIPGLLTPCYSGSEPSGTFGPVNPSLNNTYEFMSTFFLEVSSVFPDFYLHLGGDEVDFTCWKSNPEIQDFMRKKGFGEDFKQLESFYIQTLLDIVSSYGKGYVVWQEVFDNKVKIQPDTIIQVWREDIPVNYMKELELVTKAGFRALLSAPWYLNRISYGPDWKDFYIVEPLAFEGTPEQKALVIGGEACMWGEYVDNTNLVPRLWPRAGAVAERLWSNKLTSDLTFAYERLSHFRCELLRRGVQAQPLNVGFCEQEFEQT
# UniProt O14526, sequence (O14526 whole entry, looked up): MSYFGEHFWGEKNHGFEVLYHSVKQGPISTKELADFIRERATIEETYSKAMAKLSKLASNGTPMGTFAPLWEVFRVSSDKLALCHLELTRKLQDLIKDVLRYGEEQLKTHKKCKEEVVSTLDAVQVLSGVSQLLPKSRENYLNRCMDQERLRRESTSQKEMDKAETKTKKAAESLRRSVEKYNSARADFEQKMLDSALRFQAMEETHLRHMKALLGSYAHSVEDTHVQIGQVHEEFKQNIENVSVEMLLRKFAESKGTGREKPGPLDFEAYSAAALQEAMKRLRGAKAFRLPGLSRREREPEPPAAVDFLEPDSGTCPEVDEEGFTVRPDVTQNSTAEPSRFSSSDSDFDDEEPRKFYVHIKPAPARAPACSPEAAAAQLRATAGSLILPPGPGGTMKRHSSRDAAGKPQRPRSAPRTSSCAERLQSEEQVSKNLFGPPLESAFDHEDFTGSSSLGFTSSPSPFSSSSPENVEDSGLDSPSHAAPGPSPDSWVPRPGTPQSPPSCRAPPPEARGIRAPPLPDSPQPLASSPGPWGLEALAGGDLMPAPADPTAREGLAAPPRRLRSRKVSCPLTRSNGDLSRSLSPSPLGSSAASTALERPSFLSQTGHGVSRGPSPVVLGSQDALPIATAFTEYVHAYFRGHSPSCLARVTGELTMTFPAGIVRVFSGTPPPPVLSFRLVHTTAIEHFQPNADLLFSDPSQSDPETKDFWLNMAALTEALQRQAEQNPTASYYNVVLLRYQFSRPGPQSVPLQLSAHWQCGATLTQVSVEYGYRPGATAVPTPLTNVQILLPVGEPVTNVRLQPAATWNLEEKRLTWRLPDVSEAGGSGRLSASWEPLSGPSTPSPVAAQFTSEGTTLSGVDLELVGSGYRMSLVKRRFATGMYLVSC
# UniProt Q86VS8, sequence (Q86VS8 whole entry, looked up): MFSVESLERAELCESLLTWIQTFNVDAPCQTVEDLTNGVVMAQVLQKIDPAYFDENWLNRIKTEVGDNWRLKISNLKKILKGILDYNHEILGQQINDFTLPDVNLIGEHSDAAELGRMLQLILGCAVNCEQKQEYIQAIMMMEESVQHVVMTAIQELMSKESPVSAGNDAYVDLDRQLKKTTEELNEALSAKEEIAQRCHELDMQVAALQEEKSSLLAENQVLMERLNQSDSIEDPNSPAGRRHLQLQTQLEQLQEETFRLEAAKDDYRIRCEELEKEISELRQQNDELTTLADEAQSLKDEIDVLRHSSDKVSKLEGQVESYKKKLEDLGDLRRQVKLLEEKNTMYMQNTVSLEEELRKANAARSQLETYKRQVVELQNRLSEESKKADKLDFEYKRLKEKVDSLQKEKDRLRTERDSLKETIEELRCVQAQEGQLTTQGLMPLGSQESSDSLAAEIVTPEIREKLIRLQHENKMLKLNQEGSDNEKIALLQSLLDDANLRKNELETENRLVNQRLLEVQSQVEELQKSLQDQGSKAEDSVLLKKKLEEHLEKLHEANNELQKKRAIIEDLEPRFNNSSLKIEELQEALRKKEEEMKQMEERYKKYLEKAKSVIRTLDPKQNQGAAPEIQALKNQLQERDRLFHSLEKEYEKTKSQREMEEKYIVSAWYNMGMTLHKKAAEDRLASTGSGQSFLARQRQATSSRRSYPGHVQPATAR
Target,log2 fold change [1],log2 fold change [2],log2 fold change [3],log2 fold change [4],log2 fold change [5],log2 fold change [6],log2 fold change [7],log2 fold change [8],log2 fold change [9],log2 fold change [10]
HOOK3 (UniProt Q86VS8),-0.074,-0.108,0.001,0.036,0.07,0.014,-0.006,0.018,0.032,-0.021
GOLGB1 isoform 2 (UniProt Q14789),-0.16,0.337 (active),-0.04,0.066,-0.069,0.072,-0.02,-0.051,0.046,0.066
HEXA (UniProt P06865),0.028,-0.066,-0.015,-0.012,-0.095,0.01,-0.005,0.035,0,0.03
HHEX (UniProt Q03014),0.178,-0.007,-0.102,0.035,0.002,-0.04,-0.016,0.053,-0.004,-0.012
FCHO1 (UniProt O14526),0.061,0.055,0.068,0.072,-0.055,0.256,0.046,0.022,-0.105,–
HDAC6 (UniProt Q9UBN7),0.676 (active),0.006,0.008,-0.055,-0.097,0.028,0.043,-0.027,0.016,0.062
HNRNPH2 (UniProt P55795),0.003,0.033,0.079,0.001,0.058,-0.231,0.02,-0.079,0.057,-0.021
IDH3A (UniProt P50213),0,-0.067,0.007,-0.074,-0.063,-0.009,0.039,0.022,0.017,-0.021
HBZ (UniProt P02008),0.012,-0.003,0.035,0.045,-0.077,-0.055,0.003,0.093,0.007,-0.006
GLCCI1 (UniProt Q86VQ1),0.009,0.052,0.067,0.11,-0.025,-0.096,0.109,0.083,-0.02,-0.039
HNRNPK isoform 2 (UniProt P61978),0.008,-0.001,-0.022,-0.011,-0.004,-0.035,0.051,0.049,-0.016,0.004
GTF2B (UniProt Q00403),0.046,-0.018,0.054,-0.085,-0.037,-0.001,0.02,-0.006,-0.047,-0.025
HBA1 (UniProt P69905),-0.037,0.02,0.068,-0.044,-0.093,-0.154,0.032,0.079,0.036,-0.088
GEMIN5 (UniProt Q8TEQ6),0.017,0.037,0.039,-0.024,-0.041,-0.235 (active),0.013,-0.035,0.015,-0.021
